Screens deposited in PubChem BioAssay by several laboratories.
The list is not random: actives were taken first. Their share in the collection is about 2.6%.
Shn3 3UTR inh: Schnurri-3 reporter inhibition in Clone20 osteoblasts; Clone20 osteoblast Shn3 3'UTR firefly luciferase, 24 h; inhibition, % at 12.5 µM; 0.52% of 360,000 active; AID 588674;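 active = mean inhibition of at least 75% with every replicate also reaching 75%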
KKLEB cytotox: CF airway cell cytotoxicity counter-screen; KKLEB CF airway cells viability, ATPlite luminescence, overnight; hits give low values; cells stimulated with P. aeruginosa culture filtrate; activity change (cytotoxicity), % at 5 µM; 0.36% of 360,000 active; AID 602141;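 active = corrected activity change at or below -50% at 5 µM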
CF NFkB inh: cystic fibrosis NF-kB activation inhibition | KKLEB NF-kB-GFP reporter, PAF-induced, GFP fluorescence overnight | inhibition, % at 5 µM | 0.86% of 360,000 active;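 active = at least 50% inhibition at 5 µM, scaled per plate between neutral and stimulator controls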;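 note: PAF is a Pseudomonas aeruginosa culture filtrate used as stimulus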
Peg3 promoter: Peg3 promoter activity inhibition; HeLa PEG-Prom luciferase reporter, luminescence, overnight; inhibition, % at 20 µM; 1.7% of 360,000 active; AID 588405;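 active = inhibition of at least 50% at 20 µM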
HIF-2a block: blocks HIF-2a reporter activity. 786-0 RCC cells HIF-2a reporter, luciferase luminescence, overnight. inhibition, % at 18.8 µM. 0.72% of 360,000 active;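 active = inhibition of the luminescence signal of 40% or more relative to plate controls, in a single-dose primary screen at 18.75 µM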
CF NFkB conf: CF NF-kB inhibition confirmation, single concentration; 64% of 1,300 active; AID 602472; inhibition, % at 5 µM; shares compounds with CF NFkB inh; KKLEB CF airway cells, PAF-induced NF-kB-GFP fluorescence, overnight; in the data active = inhibition above about 40%;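 note: stimulus PAF is a Pseudomonas aeruginosa filtrate and not platelet activating factor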
Of the large screens only hits and unclear results are named; the others gave an inactive call (follow-up assays come after a bar, where shown).

C=C1C(=O)O[C@@H]2[C@H]1CC[C@H](C)[C@]1(O)CCC(=O)[C@@]21C	CF NFkB inh 54.0 | CF NFkB conf 78.1
COc1ccc(-c2cc(C(F)(F)F)nc(S(=O)(=O)CCCC(=O)Nc3cccnc3Cl)n2)cc1OC	Shn3 3UTR inh 96, CF NFkB inh 93, Peg3 promoter 106 | CF NFkB conf 88
C[C@H](O)[C@@H]1CN2CCc3c([nH]c4ccc(-c5ccc6c(c5)OCO6)cc34)[C@@H]2C[C@@H]1N(C)C(=O)Nc1ccc(F)cc1	CF NFkB inh 65, Peg3 promoter 70 | CF NFkB conf 52
Cc1ccc(S(=O)(=O)CC(CN2CCCCC2)N2CCCCC2)cc1 (stereo unspecified)	CF NFkB inh 53 | CF NFkB conf 57
COc1cccc(NC(=O)Nc2nnc(CC(=O)Nc3ccccc3)s2)c1	CF NFkB inh 57 | CF NFkB conf 72
COc1cccc(N2CCN(c3nc(-c4ccccc4C)cc(=O)[nH]3)CC2)c1	CF NFkB inh 67, Peg3 promoter 104 | CF NFkB conf inactive
C(=N\NCc1ccccc1)/c1ccc2ncccc2c1	none
COC(=O)c1ccc2nc(NC(=O)CCS(=O)(=O)c3ccccc3)sc2c1	CF NFkB inh 58 | CF NFkB conf inactive
O=[N+]([O-])c1ccc(Cl)cc1C=NNc1ccccn1	none
CCOC(=O)c1ccc(-n2[nH]c(-c3ccccc3)cc2=O)cc1	CF NFkB inh 64 | CF NFkB conf 76
CCN(C(=O)c1cc(S(=O)(=O)N2CCCCC2)c[nH]1)c1ccc(OC)cc1	CF NFkB inh 50 | CF NFkB conf 46
Cn1cc([N+](=O)[O-])c(C(=O)Nc2ccc(-c3nc4ccccc4o3)cc2)n1	CF NFkB inh 68, Peg3 promoter 51 | CF NFkB conf inactive
Cc1ccc(/C(=C\CN2CCCC2)c2ccccn2)cc1	CF NFkB inh 51 | CF NFkB conf inactive
C=CCOC(=O)COc1ccc2c(C)c(C)c(=O)oc2c1	none
CCOC(=O)N1C(=O)[C@](CC)(c2ccccc2)N1C(=O)OCC	CF NFkB inh 56 | CF NFkB conf inactive
CC(C)Nc1ncnc2ccc(Br)cc12	CF NFkB inh 70 | CF NFkB conf 85
Oc1ccc(CCNc2ncnc3ccc(Cl)cc23)cc1	Shn3 3UTR inh 88, CF NFkB inh 70 | CF NFkB conf 89
O=C(NNC(=S)Nc1cccc(C(F)(F)F)c1)c1cccc(Cl)c1	CF NFkB inh 51 | CF NFkB conf 77
CCOC(=O)/C(=C\c1cccc(O)c1)c1nc2sc(C)c(C)c2c(=O)[nH]1	CF NFkB inh 74, Peg3 promoter 115, HIF-2a block 95 | CF NFkB conf inactive
Brc1ccc2ncnc(NCc3ccco3)c2c1	CF NFkB inh 54 | CF NFkB conf 58
COC(=O)c1ccc(-c2nc(CN3CCN(C(=O)c4ccco4)CC3)c(C)o2)cc1	none
Cc1cc(-n2c(C)cc(C(=O)COc3ccccc3[N+](=O)[O-])c2C)no1	none
CCCSc1nc2c(cnn2-c2ccccc2)c(=O)[nH]1	none
O=C(COc1ncnc2ccc(Br)cc12)Nc1ccc(N2CCOCC2)cc1	none
Cc1ccc(S(=O)(=O)c2c(C(=O)c3ccccc3)cnc3cc4c(cc23)OCCO4)cc1	CF NFkB inh 51 | CF NFkB conf inactive
O=C(NCc1ccccc1)C(c1ccc(F)cc1)N(C(=O)c1csnn1)C1CCCC1 (stereo unspecified)	none
CC(=O)c1ccc(Nc2ncnc3ccc(Br)cc23)cc1	CF NFkB inh 60 | CF NFkB conf 46
CN=c1scc(-c2cccs2)n1/N=C/c1ccc(O)c(O)c1O	none
CCN(CC)C(=O)[C@H]1CC(CC(=O)NCC23CC4CC(CC(C4)C2)C3)C(=O)N2CCc3c([nH]c4ccccc34)[C@]12C (stereo partly specified)	none
CC12CCC(C(=O)Nc3ccccc3Cl)(C(Br)C1=O)C2(C)C (stereo unspecified)	none
COc1ccc(-n2cccc2/C=C/[N+](=O)[O-])cc1	none
CCC[n+]1c(C)sc2c3c(ccc21)CCCC3	Shn3 3UTR inh 92, CF NFkB inh 58 | CF NFkB conf inactive
N#CNC(=Nc1ccccc1)SCc1ccc(C(=O)O)cc1	none
CCOc1ccc2oc(C(=O)OCC(=O)N3CC(C)OC(C)C3)c(C)c2c1 (stereo unspecified)	none
